# “And” between values parts separate entries of the source, which are not always exact repeats. Identical values can stand only once. Results filed as inconclusive are left out. A call without a number means that no potency is given here. Some structures have more than one record in an assay (separate samples or runs), and their calls can disagree. The source made the active and inactive calls. Unless noted, the call rests on the fitted dose curve; in most records, active means well fitted curve in the direction sought with a large enough effect in the repeat runs; inconclusive means weak or mixed curves; inactive means no such curve, though single readings can be large; an effect the other way counts as inactive or inconclusive.
# Experiments:
# [1] = qHTS assay to identify small molecule antagonists of the glucocorticoid receptor (GR) signaling pathway - cell viability counter screen (AID 720693); further: nearly all actives have a fitted effect of over 55% in size; further: potency means the concentration at half of the fitted maximal effect
# [2] = qHTS assay for identifying genotoxic compounds that show differential cytotoxicity against isogenic chicken DT40 cell lines with known DNA damage response pathways - wild type cell line (AID 743012); further: nearly all actives have a fitted effect of over 60% in size; further: potency means the concentration at half of the fitted maximal effect
# Outline: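 Parental DNA repair-proficient DT40 cells, 300 per well, were pre-incubated ~0.5 h at 37 C/5% CO2, pin-dosed with compounds in DMSO, then incubated 40 h. Viability was read as CellTiter-Glo luminescence after 30 min at room temperature.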
# [3] = qHTS assay for identifying genotoxic compounds that show differential cytotoxicity against isogenic chicken DT40 cell lines with known DNA damage response pathways - Rev3 mutant cell line (AID 743014); further: nearly all actives have a fitted effect of over 55% in size; further: potency means the concentration at half of the fitted maximal effect
# [4] = qHTS assay for identifying genotoxic compounds that show differential cytotoxicity against isogenic chicken DT40 cell lines with known DNA damage response pathways - Rad54/Ku70 mutant cell line (AID 743015); further: nearly all actives have a fitted effect of over 60% in size; further: potency means the concentration at half of the fitted maximal effect
# [5] = qHTS assay to identify small molecule antagonists of the androgen receptor (AR) signaling pathway - cell viability counter screen (AID 743033; further: nearly all actives have a fitted effect of over 45% in size; further: potency means the concentration at half of the fitted maximal effect)
# [6] = qHTS assay to identify small molecule antagonists of the thyroid receptor (TR) signaling pathway - cell viability counter screen (AID 743064); further: nearly all actives have a fitted effect of over 50% in size; further: potency means the concentration at half of the fitted maximal effect
# Outline: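 In-well cytotoxicity read by CellTiter-Fluor (30 min, 37 C) following 23.5 h exposure of GH3 cells bearing a TRE-luciferase sensor. Compounds were added alongside 1 nM (final) T3 to drive TR transactivation.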
# [7] = qHTS assay to identify small molecule antagonists of the androgen receptor (AR) signaling pathway using the MDA cell line - cell viability counter screen (AID 743041; further: nearly all actives have a fitted effect of over 45% in size; further: potency means the concentration at half of the fitted maximal effect)
# Outline: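 R1881-driven MDA-kb2 AR-luc cells, 3,000/well, were dosed with library compounds for 16 h; cell health came from CellTiter-Fluor fluorescence in the reporter wells.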
# [8] = target: Androgen receptor (Homo sapiens) (UniProt P10275); test: qHTS assay to identify small molecule agonists of the androgen receptor (AR) signaling pathway using the MDA cell line (AID 743040; further: nearly all actives have a fitted effect of over 20% in size)
# Outline: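 After a 5 h incubation at 37C and 0% CO2, MDA-kb2 reporter cells were dosed with compounds in DMSO and kept 16 h under the same conditions. Luciferase activity was then read as luminescence with ONE-Glo.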
# [9] = target: Androgen receptor (Homo sapiens) (UniProt P10275); test: qHTS assay to identify small molecule antagonists of the androgen receptor (AR) signaling pathway using the MDA cell line (AID 743042; further: nearly all actives have a fitted effect of over 55% in size; further: potency means the concentration at half of the fitted maximal effect)
# Outline: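 Antagonist mode: compounds plus R1881 agonist added to MDA-kb2 AR-luc cells, incubated 16 h at 37C. Luciferase reporter luminescence quantified, with multiplexed CellTiter-Fluor readout for cell viability.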
# [10] = target: Androgen receptor (Homo sapiens) (UniProt P10275); test: qHTS assay to identify small molecule agonists of the androgen receptor (AR) signaling pathway (AID 743036; active means well fitted activation curve with a large enough effect in the signal ratio in the repeat runs, with a control signal flat, not every such curve was filed as active; the % refers to the signal ratio)
# Outline: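 Activation was read as beta-lactamase FRET signal from LiveBLAzer B/G substrate, added for 2 h at room temperature. Before that, GeneBLAzer AR-UAS-bla GripTite (HEK293) cells had 16 h compound exposure at 37C.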
# Sequence of Androgen receptor (Homo sapiens) (P10275 whole entry, looked up): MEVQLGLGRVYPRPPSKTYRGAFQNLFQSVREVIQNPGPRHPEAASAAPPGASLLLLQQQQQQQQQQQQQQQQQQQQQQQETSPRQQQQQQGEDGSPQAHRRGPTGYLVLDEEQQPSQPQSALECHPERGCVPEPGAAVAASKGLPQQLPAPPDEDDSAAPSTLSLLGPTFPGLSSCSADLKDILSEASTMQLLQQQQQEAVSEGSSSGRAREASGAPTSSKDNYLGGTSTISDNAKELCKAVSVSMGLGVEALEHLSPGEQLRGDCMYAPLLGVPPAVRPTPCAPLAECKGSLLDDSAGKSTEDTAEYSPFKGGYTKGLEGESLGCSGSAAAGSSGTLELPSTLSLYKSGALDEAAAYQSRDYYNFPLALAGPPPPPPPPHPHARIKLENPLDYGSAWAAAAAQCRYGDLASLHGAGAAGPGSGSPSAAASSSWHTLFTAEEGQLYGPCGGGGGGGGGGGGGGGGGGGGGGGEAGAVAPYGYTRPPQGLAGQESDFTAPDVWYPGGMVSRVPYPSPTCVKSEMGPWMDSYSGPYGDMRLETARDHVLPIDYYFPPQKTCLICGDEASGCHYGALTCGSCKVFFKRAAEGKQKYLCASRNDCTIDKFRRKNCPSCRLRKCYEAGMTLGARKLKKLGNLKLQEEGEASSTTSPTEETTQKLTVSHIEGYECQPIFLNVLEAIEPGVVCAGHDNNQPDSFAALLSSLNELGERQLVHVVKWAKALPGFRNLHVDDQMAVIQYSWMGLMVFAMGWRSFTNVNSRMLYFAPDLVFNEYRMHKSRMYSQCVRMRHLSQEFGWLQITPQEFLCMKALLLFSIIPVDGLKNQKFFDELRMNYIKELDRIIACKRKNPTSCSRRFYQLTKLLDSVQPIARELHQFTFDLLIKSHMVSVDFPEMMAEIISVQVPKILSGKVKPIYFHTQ
SMILES,Potency [1],Potency [2],Potency [3],Potency [4],Potency [5],Potency [6],Potency [7],Potency [8],Potency [9],Potency [10]
O=C/C(Cl)=C(/Cl)C(=O)O,inactive,17.2 µM (active),19.3 µM (active) and 15.4 µM (active),21.7 µM (active),,,,,,
ClCc1ccc(Cl)cc1Cl,inactive,inactive,inactive,inactive,inactive,inactive,,,,
N#CNC#N,inactive,inactive,inactive,,inactive,,inactive,,,
Cn1cc(C2=C(c3cn(C4CCN(Cc5ccccn5)CC4)c4ccccc34)C(=O)NC2=O)c2ccccc21,inactive,inactive,inactive,inactive,inactive,inactive,,,,
CC(C)Oc1cccc(NC(=O)c2ccccc2C(F)(F)F)c1,inactive,15.4 µM (active),15.4 µM (active),,inactive,,,,,
CC(C)(O)c1cnn2c(-c3ccc(F)c(-c4c(F)cccc4C#N)c3)cnc2n1,inactive,48.6 µM (active),30.6 µM (active),,inactive,,,inactive,inactive,
Cc1cc(C)cc(OP(=O)(Oc2cc(C)cc(C)c2)Oc2cc(C)cc(C)c2)c1,inactive,inactive,inactive,,inactive,inactive,,,,
CN(C)CCc1c[nH]c2ccc(O)cc12,inactive,inactive,inactive,,inactive,inactive,inactive,inactive,inactive,inactive
CN(C)C(=S)S,inactive,1.36 µM (active) and 1.37 µM (active),1.21 µM (active) and 1.72 µM (active),1.36 µM (active) and 2.17 µM (active),15.8 µM (active) and 1.54 µM (active) and 9.77 µM (active),inactive and 27.1 µM (active) and 2.73 µM (active),,,,
CC(C)(C)c1ccc(CSc2cnn(C(C)(C)C)c(=O)c2Cl)cc1,inactive,0.0097 µM (active),0.0193 µM (active),0.0109 µM (active),,54.5 µM (active),,,,
CC(=O)OC1(c2ccccc2)CCN(CCc2ccccc2)CC1,inactive,4.43 µM (active),4.43 µM (active),4.43 µM (active),inactive,31.4 µM (active),,,,
O=[N+]([O-])c1cc(C(F)(F)F)c(Cl)c([N+](=O)[O-])c1Cl,12.3 µM (active),0.386 µM (active),0.486 µM (active),,21.9 µM (active),0.611 µM (active),54.5 µM (active),,,
BrC(Br)C(Br)(Br)Br,inactive,inactive,inactive,,,24.5 µM (active),inactive,,,
CC(=O)O[C@H]1CC[C@@]2(C)C(=CC[C@@H]3[C@@H]2CC[C@]2(C)C(=O)CC[C@@H]32)C1,inactive,inactive,inactive,,inactive,inactive,inactive,inactive,inactive,inactive
c1ccc2cc3c(cc2c1)-c1cccc2cccc-3c12,inactive,inactive,inactive,,inactive,,inactive,inactive,,
CCOCn1c(-c2ccc(Cl)cc2)c(C#N)c(Br)c1C(F)(F)F,3.47 µM (active),1.93 µM (active),2.17 µM (active),1.54 µM (active),0.871 µM (active),6.11 µM (active),,,,
c1ccc2c(c1)OCC(C1=NCCN1)O2 (stereo not drawn),inactive,5.31 µM (active),7.5 µM (active),8.41 µM (active),inactive,7.5 µM (active),,,,
Fc1ccc(Oc2ccnc3cc(Cl)cc(Cl)c23)cc1,inactive,61.1 µM (active),68.6 µM (active),,inactive,,,,,
CCCN(CCC)c1c([N+](=O)[O-])cc(S(N)(=O)=O)cc1[N+](=O)[O-],58.6 µM (active),2.06 µM (active),16.9 µM (active),,20.8 µM (active),48.7 µM (active),51.8 µM (active),,,
CC(C)[C@H](C(=O)O[C@H](C#N)c1cccc(Oc2ccccc2)c1)c1ccc(Cl)cc1,inactive,43.2 µM (active),43.2 µM (active),,inactive,inactive,inactive,,,
C[C@@H]1O[C@@H](O[C@H]2C[C@@H](O)[C@]3(CO)[C@H]4[C@H](O)C[C@]5(C)[C@@H](C6=CC(=O)OC6)CC[C@]5(O)[C@@H]4CC[C@]3(O)C2)[C@H](O)[C@H](O)[C@H]1O,379 nM (active) and 213 nM (active) and 58.5 nM (active),2.11 µM (active) and 1.88 µM (active) and 1.3 µM (active),2.11 µM (active) and 1.88 µM (active) and 517 nM (active),,67.4 nM (active) and 53.5 nM (active) and 11.7 nM (active),inactive,,inactive,841 nM (active) and inactive,
[Cl][Sb]([Cl])[Cl],inactive,inactive,inactive,,inactive,17.2 µM (active),,,,
CCOC(=O)C1(c2ccccc2)CCN(CCC(C#N)(c2ccccc2)c2ccccc2)CC1,inactive,2.98 µM (active) and 5.31 µM (active),3.76 µM (active) and 10.6 µM (active),,,,,inactive,26.6 µM (active) and 53.1 µM (active),
